The list is not random: actives were taken first. Their share in the collection is about 3.4%.
GPR151 activ: activators of human GPR151, primary screen, cell-based, PathHunter beta-arrestin, luminescence; G-protein coupled receptor 151 (Homo sapiens), Q8TDV0; PathHunter beta-arrestin GPR151 cells; activation, % at 11.2 µM; 1% of 650,000 active; AID 1508602, 2020; in the data active = activation above about 4.9%;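 also: 0% = median of compound wells and 100% = cells with positive control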
MITF primary: MITF inhibitors, primary screen, biochemical, AlphaScreen, human; 0.91% of 650,000 active; Microphthalmia-associated transcription factor (Homo sapiens), O75030; AlphaScreen MITF homodimerization, bead proximity signal; inhibition, % at 2.6 µM; in the data active = inhibition above about 50%;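 also: 0% = vehicle wells with protein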
TEAD-YAP inh: TEAD-YAP interaction inhibition, primary screen, TEAD-YAP interaction inhibitor project, luminescence, HEK-TIYL cells; inhibition, % at 9.12 µM; TEAD-Gal4/YAP UAS-luciferase luminescence; AID 1259422, 2018; 1.4% of 640,000 active; in the data active = inhibition above about 32%;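 also: 0% = median of test compound wells and 100% = reference inhibitor wells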
FBW7 act: FBW7 E3 ligase activators, primary screen, biochemical, AlphaScreen, human. AlphaScreen FBW7–phospho-cyclin E peptide binding, activator screen. normalized activity (activation), % at 26.1 µM. 0.13% of 650,000 active. AID 1259310, 2017; in the data active = normalized activity above about 1.9%;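 also: purified mutant Fbw7 with reduced substrate affinity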
GPR151 conf act: GPR151 activators, triplicate retest, confirmation, cell-based, PathHunter beta-arrestin, luminescence | shares compounds with GPR151 activ | activation, % at 11.2 µM | 6,700 tested, under 10 active | GPR151 PathHunter beta-arrestin cells, 90 min; % of EA-reagent control over plate median;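 active = mean percent activation across replicates above the confirmation screen cutoff of 4.91%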
GPR119 counter: GPR119 activators in beta-arrestin cells, counter-screen for GPR151 activator project, cell-based, PathHunter beta-arrestin, luminescence, triplicate; activation, % at 11.2 µM; 0.3% of 6,700 active; 90 min; 0 = compound-well median, 100 = enzyme-acceptor control; shares compounds with GPR151 activ;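 active = mean percent activation in the counterscreen above 29.09%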;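 also: counterscreen on off-target GPR119 to flag nonselective hits from the GPR151 activator screen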
Target sequence (Q8TDV5 whole entry, looked up): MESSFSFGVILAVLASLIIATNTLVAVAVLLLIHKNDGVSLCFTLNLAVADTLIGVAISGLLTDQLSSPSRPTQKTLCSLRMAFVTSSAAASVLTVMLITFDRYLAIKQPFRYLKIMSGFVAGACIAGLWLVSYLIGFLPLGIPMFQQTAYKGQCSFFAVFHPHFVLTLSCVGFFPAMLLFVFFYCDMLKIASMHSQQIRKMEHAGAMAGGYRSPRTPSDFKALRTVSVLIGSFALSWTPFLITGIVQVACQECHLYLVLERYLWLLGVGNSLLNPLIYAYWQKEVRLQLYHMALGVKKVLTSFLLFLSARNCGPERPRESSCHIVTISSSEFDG
* = called active by the depositor; x = no result shown; ! = not confirmed by another sample.

SMILES	GPR151 activ	MITF primary	TEAD-YAP inh	FBW7 act	GPR151 conf act	GPR119 counter
c1csc(-c2nnc(N3CCOCC3)c3ccccc23)c1	5.9*	5	6	0	0	2
Cc1nnc(SCCNC(=O)Cn2cc(NC(=O)CCOc3ccccc3)cn2)s1	0	-5	4	0	x	x
CCC(C)n1cc(C=C2C(=O)N(C)C(=S)N(C)C2=O)c2ccccc21 (stereo not drawn)	1	0	4	0	x	x
COc1cc(NC(=O)C2CCN(c3ccc(Nc4cc(OC)c(OC)c(OC)c4)nn3)CC2)cc(OC)c1OC	7.8*	7	-7	0	-1	-4
O=C(Cn1cc(NC(=O)c2ccccc2F)cn1)NCC1(c2ccccc2)CCOCC1	0	13	0	0	x	x
N#C/C(=C/Nc1ccccc1)c1nc(-c2cccs2)cs1	0	7	7	1	x	x
CC1(C2CCN(C(=O)Cc3ccsc3)CC2)NC(=O)N(C2Cc3ccccc3C2)C1=O (stereo not drawn)	0	-6	10	0	x	x
O=C(c1cc(-c2ccccc2)nc2ccccc12)N1CCN(c2ccccc2)CC1	0	-5	7	0	x	x
O=C(O)CCC(=O)c1ccc(Cc2ccccc2)cc1	5.3*	4	5	0	1	3
COc1ccccc1NS(=O)(=O)c1cccc(S(=O)(=O)Nc2ccccc2OC)c1	-1	7	9	0	x	x
CCOC(=O)C1(CC2CCCCO2)CCN(C(=O)CSc2ncccn2)CC1 (stereo not drawn)	4.9*	-3	4	0	0	5
Cc1ccc(CNC(=O)CC(C)S(=O)(=O)c2cc3c(cc2C)NC(=O)CO3)cc1 (stereo not drawn)	5.3*	-11	-2	0	1	5
CCCCCCOc1ccc(/C=N/n2cnnc2)cc1	6.8*	6	9	0	0	-3
COc1cc2c(cc1OC)C(C)N(C(=O)c1ccc(Cl)cc1)CC2 (stereo not drawn)	1	1	3	0	x	x
CCOc1ccc(C2C(C#N)=C(N)OC3=C2C(=O)CC(C)(C)C3)cc1 (stereo not drawn)	8.0*	-5	0	0	0	-10
CCC(C)c1ccccc1OCCN1CCNCC1 (stereo not drawn)	-1	40	-6	0	x	x
Cn1c(=O)c2c(ncn2CCn2cnc3c2c(=O)n(C)c(=O)n3C)n(C)c1=O	-2	2	1	0	x	x
N#C/C(=C\Nc1ccccc1F)c1nc(-c2cc3cc([N+](=O)[O-])ccc3oc2=O)cs1	11*	2	0	0	0	10
CCOc1ccc(-c2nc3s/c(=C\c4ccccc4F)c(=O)n3n2)cc1	11*	0	-5	0	0	4
COc1cc2nc(Oc3ccccc3)nc(Nc3ccc(NC(C)=O)cc3)c2cc1OC	7.4*	14	23	0	0	0
COC(=O)CC(NC1CCN(c2ccc(CC(=O)N3CCCC3)cc2)CC1)C(=O)OC (stereo not drawn)	6.1*	8	-10	0	1	23
CCOc1ccc2cc(S(=O)(=O)NCc3ccccc3)ccc2c1	5.2*	7	8	0	0	6
COc1ccccc1-c1ccc(=O)n(CC(=O)Nc2ccc(Br)cc2)n1	9.6*	-2	5	0	0	-5
c1ccc(CNc2nc(-c3ccc(N4CCOCC4)nc3)nc3c2ncn3-c2ccccc2)cc1	5.5*	-6	-1	0	1	-1
CCc1noc(C)c1C(=O)OCC(=O)Nc1cc(C)on1	5.3*	16	5	0	2	2
SMILES	GPR151 activ	MITF primary	TEAD-YAP inh	FBW7 act	GPR151 conf act	GPR119 counter
CCN1/C(=C\c2c(O)c(=O)c2=O)Sc2ccccc21	-1	11	-5	0	x	x
CCS(=O)(=O)c1ccc2oc(=S)n(CN3CCCC(CO)C3)c2c1 (stereo not drawn)	-2	12	-2	0	x	x
O=[N+]([O-])c1ccc(C=NCc2ccccc2)cc1	0	12	-33	0	x	x
Cc1ccc(CN2CCNC(=O)C2CC(=O)NCc2cnn(C)c2)cc1 (stereo not drawn)	0	-4	1	0	x	x
CCOc1ccccc1CN1CCN(C2CCN(c3ccccc3F)CC2)CC1CCO (stereo not drawn)	11*	-12	-6	0	1	14
Cc1nc(N2CCOCC2)nc2c1CCC2	10*	7	-11	0	-1	-10
COc1ccccc1NC(=O)C1C2C=CC(C3CC23)C1C(=O)O (stereo not drawn)	12*	15	6	0	0	1
CCOC(=O)C(=O)NC(Cc1ccccc1)c1ccccc1 (stereo not drawn)	1	13	2	0	x	x
Cc1ccc(NC(=O)Nc2nnc(N3CCCCC3)s2)c(Cl)c1	5.3*	-3	5	0	0	-9
Cc1cc(C)cc(N(C(=O)C(C)C)C2C=CS(=O)(=O)C2)c1 (stereo not drawn)	1	5	9	0	x	x
Cc1ccc(NC(=O)COc2ccc(C(C)C)cc2)cc1	6.4*	9	9	0	0	-7
N#Cc1cc(-c2ccnc(Nc3ccc(-n4cnc(N5CCOCC5)n4)cc3)n2)cc(N2CCCC(O)C2)c1 (stereo not drawn)	-1	1	17	0	x	x
COc1ccc2cccc(NC(=O)c3ccco3)c2n1	6.4*	8	-1	0	0	9
CSc1nsc(SC)c1C(=O)N1CCN(S(=O)(=O)c2ccc(C)cc2)C1C (stereo not drawn)	5.0*	3	3	0	1	10
Nc1n[nH]c(C(=O)N/N=C/C=C(\Br)c2ccccc2)n1	0	8	13	0	x	x
O=C(NCc1cccnc1)C(=O)Nc1cccc(Br)c1	1	-3	-13	0	x	x
Cc1cccc(N2C(=O)NC(=O)/C(=C\c3ccc(N(C)C)c([N+](=O)[O-])c3)C2=O)c1	5.6*	0	-11	0	-1	-5
COc1cc(CNC2CCCC2)cc(OC)c1	-1	27	6	0	x	x
O=C(CSc1nc2ccc([N+](=O)[O-])cc2[nH]1)Nc1ccc(F)cc1	1	14	7	0	x	x
COc1cc(OC)nc(CCC(=O)NCc2cccc(C(F)(F)F)c2)n1	0	2	-2	0	x	x
N[C@H](Cc1ccccc1)c1nc2ccc(-c3ccncc3)cc2[nH]1	0	24	17	-1	x	x
Nc1cccc(-c2nc3ccc(N)cc3[nH]2)c1	-8	2	-9	0	x	x
CCNc1ncc(C(=O)NCCN(C(C)C)C(C)C)s1	1	12	-12	0	x	x
